Experimental data as given in PubChem BioAssay AID1159580 (chemical genetic matrix, 2015).
About 2,000 (36%) of roughly 5,500 compounds were called active. Another 18% or so got no clear call; they are omitted. No stated cut-off is given here; in the data, active means normalized growth mostly below about 0.91 (no sharp cut-off); inconclusive means no clear call, values can overlap the other calls; inactive means mostly above about 0.92. This is one part of the list.

Experiment: chemical genetic growth profiling, strain panel (AID 1159580);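 further: tested at 20 µM; growth read once vehicle control cultures reached saturation at 30 °C; 1 = growth at the plate median or of vehicle wells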
Conditions: S. cerevisiae deletion strains, growth OD

Measured: normalized growth

CCOC(=O)c1c(C)cc(O)c(C)c1O
active: locus YDR101C, strain arx1, stronger effect = lower value 0.901 | locus YDR318W, strain mcm21, stronger effect = lower value 0.901 | locus YDR388W, stronger effect = lower value 0.916 | locus YGL086W, strain mad1, stronger effect = lower value 0.916 | locus YIL125W, strain kgd1, stronger effect = lower value 0.922 | locus YKR001C, strain vps1, stronger effect = lower value 0.887 | locus YLR371W, strain rom2, stronger effect = lower value 0.717 | locus YLR418C, strain cdc73, stronger effect = lower value 0.806 | locus YNL307C, strain MCK1, stronger effect = lower value 0.875 | locus YOL147C, strain pex11, stronger effect = lower value 0.914 | locus YPR119W, strain clb2, stronger effect = lower value 0.928
inactive: locus YBR021W, strain FUR4, stronger effect = lower value 0.975 | locus YBR229C, strain ROT2, stronger effect = lower value 0.976 | locus YCL029C, strain bik1, stronger effect = lower value 0.955 | locus YDL035C, strain GPR1, stronger effect = lower value 1.01 | locus YDL074C, strain BRE1, stronger effect = lower value 0.981 | locus YDL101C, strain DUN1, stronger effect = lower value 0.986 | locus YDL134C, strain PPH21, stronger effect = lower value 0.979 | locus YDL185W, strain tfp1, stronger effect = lower value 0.969 | locus YDL192W, strain arf1, stronger effect = lower value 0.931 | locus YDR150W, strain NUM1, stronger effect = lower value 0.98 | locus YDR162C, strain NBP2, stronger effect = lower value 0.966 | locus YDR502C, strain sam2, stronger effect = lower value 0.929 | locus YEL061C, strain CIN8, stronger effect = lower value 0.975 | locus YER110C, stronger effect = lower value 0.938 | locus YER155C, strain BEM2, stronger effect = lower value 0.941 | locus YER167W, strain BCK2, stronger effect = lower value 0.961 | locus YGL078C, strain dbp3, stronger effect = lower value 0.968 | locus YGL248W, strain PDE1, stronger effect = lower value 0.992 | locus YGR135W, strain pre9, stronger effect = lower value 0.931 | locus YGR252W, strain gcn5, stronger effect = lower value 1.07 | locus YHR030C, strain SLT2, stronger effect = lower value 0.978 | locus YHR079C, strain IRE1 (second series), stronger effect = lower value 0.945 | locus YHR094C, strain hxt1, stronger effect = lower value 0.932 | locus YHR129C, strain ARP1, stronger effect = lower value 0.988 | locus YHR200W, strain rpn10, stronger effect = lower value 0.933 | locus YIL066C, strain RNR3, stronger effect = lower value 0.999 | locus YIL073C, strain SPO22, stronger effect = lower value 1.02 | locus YIR030C, strain dcg1, stronger effect = lower value 0.952 | locus YJL095W, strain BCK1, stronger effect = lower value 0.936 | locus YJL134W, strain LCB3, stronger effect = lower value 0.965 | locus YJL168C, strain set2, stronger effect = lower value 0.945 | locus YJL187C, strain SWE1 (second series), stronger effect = lower value 0.996 | locus YJR043C, strain POL32, stronger effect = lower value 0.949 | locus YKL009W, strain mrt4, stronger effect = lower value 1.01 | locus YKL068W, stronger effect = lower value 0.945 | locus YKL085W, strain MDH1 (second series), stronger effect = lower value 0.943 | locus YKL085W, strain MDH1, stronger effect = lower value 0.943 | locus YLR039C, strain RIC1, stronger effect = lower value 1.04 | locus YLR058C, strain SHM2, stronger effect = lower value 0.97 | locus YLR102C, strain apc9, stronger effect = lower value 0.946 | locus YLR268W, strain sec22, stronger effect = lower value 0.918 | locus YLR330W, strain CHS5, stronger effect = lower value 0.976 | locus YML016C, strain PPZ1, stronger effect = lower value 0.956 | locus YML032C, strain rad52, stronger effect = lower value 0.917 | locus YML124C, strain tub3, stronger effect = lower value 0.935 | locus YMR078C, strain ctf18, stronger effect = lower value 0.924 | locus YMR223W, strain ubp8, stronger effect = lower value 0.952 | locus YMR263W, strain SAP30, stronger effect = lower value 0.97 | locus YMR307W, strain GAS1, stronger effect = lower value 0.923 | locus YNL067W, strain RPL9B, stronger effect = lower value 0.978 | locus YNL233W, strain BNI4, stronger effect = lower value 0.956 | locus YNL250W, strain rad50, stronger effect = lower value 0.963 | locus YNL271C, strain bni1, stronger effect = lower value 0.941 | locus YNL298W, strain CLA4, stronger effect = lower value 0.964 | locus YNL322C, strain KRE1, stronger effect = lower value 0.968 | locus YNR052C, strain pop2, stronger effect = lower value 0.993 | locus YOL006C, strain TOP1, stronger effect = lower value 0.887 | locus YOL012C, strain htz1 0.713 | locus YOR061W, strain CKA2, stronger effect = lower value 0.98 | locus YOR069W, strain VPS5, stronger effect = lower value 0.975 | locus YOR136W, strain idh2, stronger effect = lower value 0.957 | locus YOR144C, strain elg1, stronger effect = lower value 0.939 | locus YOR184W, strain ser1, stronger effect = lower value 0.89 | locus YOR316C, strain cot1, stronger effect = lower value 0.959 | locus YPL055C, strain LGE1, stronger effect = lower value 0.954 | locus YPR141C, strain kar3, stronger effect = lower value 0.924 | locus YPR163C, strain tif3, stronger effect = lower value 0.918 | locus YPR167C, strain met16, stronger effect = lower value 0.945 | strain wtn01, stronger effect = lower value 0.909
